Source: PubChem BioAssay (NCI)
About 79,000 compounds went through this panel and 15% of them were active in at least one assay; those are over-represented in the sample as a whole. Values without a mark were called inactive. Activity calls are given as the source filed them. Rule as the data show it: active = growth inhibition above about 70%; inactive = the rest.

How the values were obtained:
[1] = NCI Yeast Anticancer Drug Screen. Data for the rad50 strain (AID 155);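 also: 0% = growth of vehicle-only cultures of the same strain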; settings: S. cerevisiae rad50 strain growth inhibition, stronger effect = higher value
Method in brief: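 Compounds were tested on a yeast strain with an engineered DNA damage repair alteration; the reported value is growth inhibition normalised to vehicle treatment.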

[2] = NCI Yeast Anticancer Drug Screen. Data for the mec2-1 strain (AID 157); settings: S. cerevisiae mec2-1 strain, stronger effect = higher value
Method in brief: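 Mutant yeast (mec2-1) grown with compound; growth inhibition relative to vehicle control reported.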

[3] = NCI Yeast Anticancer Drug Screen. Data for the sgs1 mgt1 strain (AID 161);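 also: 0% = growth of cultures given vehicle only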; settings: S. cerevisiae sgs1 mgt1 strain, stronger effect = higher value
Method in brief: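 Growth of a repair-deficient yeast mutant was monitored after compound treatment and expressed as inhibition relative to vehicle-treated cultures.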

[4] = NCI Yeast Anticancer Drug Screen. Data for the cln2 rad14 strain (AID 165);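 also: 0% = growth equal to vehicle treated cultures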; settings: S. cerevisiae cln2 rad14 strain, stronger effect = higher value
Method in brief: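 Readout is yeast growth inhibition versus vehicle-treated controls, using a strain with cln2 and rad14 alterations exposed to compound.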

[5] = NCI Yeast Anticancer Drug Screen. Data for the bub3 strain (AID 167); settings: S. cerevisiae bub3 mutant strain, stronger effect = higher value
Method in brief: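 Growth of a checkpoint-deficient yeast mutant is measured after compound exposure. Values represent inhibition relative to vehicle.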

[6] = NCI Yeast Anticancer Drug Screen. Data for the mlh1 rad18 strain (AID 175); settings: S. cerevisiae mlh1 rad18 strain growth inhibition, stronger effect = higher value
Method in brief: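 Genetically defined yeast (DNA repair-deficient) exposed to compounds; growth inhibition determined relative to vehicle.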

[7] = at 5.0 µM (retest, dose inferred, filed as 0.5)
[8] = at 50.0 µM (retest, dose inferred, filed as 5.0)

Row | SMILES | growth inhibition [1, 7] | growth inhibition [1, 8] | growth inhibition ([1]; at 50.0 µM) | growth inhibition [2, 7] | growth inhibition [2, 8] | growth inhibition ([2]; at 50.0 µM) | growth inhibition [3, 7] | growth inhibition [3, 8] | growth inhibition ([3]; at 50.0 µM) | growth inhibition [4, 7] | growth inhibition [4, 8] | growth inhibition ([4]; at 50.0 µM) | growth inhibition [5, 7] | growth inhibition [5, 8] | growth inhibition ([5]; at 50.0 µM) | growth inhibition [6, 7] | growth inhibition [6, 8] | growth inhibition ([6]; at 50.0 µM)
1 | Cc1[nH]ccc2c(C)c3nc4ccccc4c3cc12 | 47% | 97% (active) | 90% (active) | 10% | 87% (active) | 88.3% (active) | 14% | 87% (active) | 90.5% (active) | 4% | 82% (active) | 82.9% (active) | 9% | 73% (active) | 89% (active) | 13% | 95% (active) | 90.3% (active)
2 | c1ccc2[nH]c(CN(CCN(Cc3nc4ccccc4[nH]3)Cc3nc4ccccc4[nH]3)Cc3nc4ccccc4[nH]3)nc2c1 | 97% (active) | 95% (active) | 91.1% (active) | 97% (active) | 97% (active) | 91.5% (active) | 99% (active) | 96% (active) | 91% (active) | 99% (active) | 94% (active) | 90.3% (active) | 99% (active) | 95% (active) | 89% (active) | 96% (active) | 93% (active) | 89.7% (active)
3 | C[n+]1c(/C=C\c2ccccc2)sc2ccccc21 | 23% | 89% (active) | 82.8% (active) | 21% | 90% (active) | 82.3% (active) | 33% | 93% (active) | 88.7% (active) | 19% | 83% (active) | 74.8% (active) | 7% | 86% (active) | 76.9% (active) | 15% | 81% (active) | 87% (active)
4 | CC1CCC(C(C)(C)c2ccc(O)cc2)CC1 (configuration not stated) | 0% | 97% (active) | 97.7% (active) | -1% | 98% (active) | 98.2% (active) | 3% | 98% (active) | 98.8% (active) | -6% | 96% (active) | 97.6% (active) | -4% | 97% (active) | 98.3% (active) | -6% | 98% (active) | 98.3% (active)
5 | NN(Cc1ccccc1)c1ccccc1 | 50% | 83% (active) | 89.3% (active) | 47% | 87% (active) | 91.7% (active) | 20% | 100% (active) | 91.8% (active) | 43% | 99% (active) | 90% (active) | 40% | 99% (active) | 90.5% (active) | 27% | 77% (active) | 88.6% (active)
6 | CC(C)c1ccc(C(C)C)c(O)c1O | 13% | 72% (active) | 82% (active) | 24% | 73% (active) | 87.3% (active) | 22% | 79% (active) | 88% (active) | 21% | 63% | 53.2% | 7% | 67% | 87.2% (active) | 7% | 94% (active) | 69.8%
7 | Cc1cc2c(c3c1C(=O)CC3)C(C)(C)CC2(C)C | 1% | 77% (active) | 2.9% | -1% | 76% (active) | 9.15% | 1% | 70% (active) | 1.65% | -2% | 78% (active) | -4.5% | 25% | 92% (active) | 70.2% (active) | -3% | 64% | 6.05%
8 | CC(=O)OC1COC(n2ccc3cc(Br)c([N+](=O)[O-])cc32)C(OC(C)=O)C1OC(C)=O (configuration not stated) | -16% | 2% | 69.7% | -5% | 8% | 4.55% | -25% | 47% | 78% (active) | -45% | 3% | 5.45% | -23% | 71% (active) | 83.5% (active) | -27% | 36% | 47.9%
9 | O=C(CCCCCCCCCCc1ccccc1)c1ccc(Cl)cc1 | 7% | 76% (active) | 83.7% (active) | 5% | 79% (active) | 42.6% | 17% | 89% (active) | 93.7% (active) | 15% | 61% | 70.8% (active) | 13% | 72% (active) | 94.8% (active) | 16% | 80% (active) | 70.6% (active)
